Assay results from PubChem BioAssay (Tox21).
Results filed as inconclusive are left out. Calls of active or inactive are those of the source. Unless noted, the call rests on the fitted dose curve; in most records, active means well fitted curve in the direction sought with a large enough effect in the repeat runs; inconclusive means weak or mixed curves; inactive means no such curve, though single readings can be large; an effect the other way counts as inactive or inconclusive.

How the values were obtained:
[1] = qHTS RealTime-Glo MT Cell Viability Assay in HEK293 cells - 24 hour (AID 1224886); further: top concentration of the series differs between compounds; nearly all actives have a fitted effect of over 50% in size
How it was run: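 Nonlytic real-time viability readout: viable cells convert prosubstrate to NanoLuc substrate, giving luminescence proportional to live cell number. HEK293, 600 cells/well, compound added after 5 h, continuous culture at 37 C.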

[2] = qHTS RealTime-Glo MT Cell Viability Assay in HEK293 cells - 8 hour (AID 1224887); further: top concentration of the series differs between compounds; nearly all actives have a fitted effect of over 50% in size
How it was run: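 600 cells/well were plated with the nonlytic NanoLuc/prosubstrate reagent, pre-incubated 5 h, then given 23 nL of compound in DMSO. Incubation at 37 C for 40 h, with luminescence from viable-cell-reduced substrate read repeatedly from 0 h.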

[3] = A CellTox Green Cytotoxicity Assay to monitor cytotoxicity in HEK293 cells - 16 hour (AID 1224888); further: nearly all actives have a fitted effect of over 35% in size
How it was run: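 HEK293 cells, 600/well, were preincubated 5 hours and then exposed to compounds at 37 C for up to 40 hours. A cell-impermeant cyanine dye staining dead-cell DNA was read by fluorescence at 0, 8, 16, 24, 32 and 40 h time points.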

[4] = A CellTox Green Cytotoxicity Assay to monitor cytotoxicity in HepG2 cells - 8 hour (AID 1224890); further: nearly all actives have a fitted effect of over 45% in size
How it was run: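 HepG2 cells, 600/well, preincubated 5 h with CellTox Green dye, then exposed to Tox21 compounds in DMSO at 37 C for up to 40 h. Dead-cell DNA fluorescence read at the indicated time point.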

[5] = qHTS assay to identify small molecule antagonists of the estrogen receptor alpha (ER-alpha) signaling pathway using the BG1 cell line in the presence of 0.1 nM 17-beta-estradiol - cell viability counter screen (AID 1259241); further: nearly all actives have a fitted effect of over 40% in size
How it was run: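 In this screen, hormone-deprived VM7Luc4E2 cells were seeded at 4,000 per well, dosed with compound and 0.1 nM estradiol final, and incubated 22 hr at 37C and 5% CO2; fluorogenic live-cell protease signal reported viability.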

[6] = qHTS assay to identify small molecule antagonists of the androgen receptor (AR) signaling pathway using the MDA cell line in the presence of 0.5 nM R1881 - cell viability counter screen (AID 1259242); further: nearly all actives have a fitted effect of over 45% in size
How it was run: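 MDA-kb2 cells (MMTV-luciferase, AR/GR responsive) were treated with compounds plus 0.5 nM R1881 (final) for 16 hr at 37C, 0% CO2. Viability was then read in the same wells as live-cell protease fluorescence (CellTiter-Fluor, 30 min).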

[7] = target: Estrogen receptor (Homo sapiens) (UniProt P03372); assay: qHTS assay to identify small molecule antagonists of the estrogen receptor alpha (ER-alpha) signaling pathway using the BG1 cell line in the presence of 0.1 nM 17-beta-estradiol (AID 1259244); further: nearly all actives have a fitted effect of over 50% in size
Estrogen receptor (Homo sapiens), sequence (P03372 whole entry, looked up): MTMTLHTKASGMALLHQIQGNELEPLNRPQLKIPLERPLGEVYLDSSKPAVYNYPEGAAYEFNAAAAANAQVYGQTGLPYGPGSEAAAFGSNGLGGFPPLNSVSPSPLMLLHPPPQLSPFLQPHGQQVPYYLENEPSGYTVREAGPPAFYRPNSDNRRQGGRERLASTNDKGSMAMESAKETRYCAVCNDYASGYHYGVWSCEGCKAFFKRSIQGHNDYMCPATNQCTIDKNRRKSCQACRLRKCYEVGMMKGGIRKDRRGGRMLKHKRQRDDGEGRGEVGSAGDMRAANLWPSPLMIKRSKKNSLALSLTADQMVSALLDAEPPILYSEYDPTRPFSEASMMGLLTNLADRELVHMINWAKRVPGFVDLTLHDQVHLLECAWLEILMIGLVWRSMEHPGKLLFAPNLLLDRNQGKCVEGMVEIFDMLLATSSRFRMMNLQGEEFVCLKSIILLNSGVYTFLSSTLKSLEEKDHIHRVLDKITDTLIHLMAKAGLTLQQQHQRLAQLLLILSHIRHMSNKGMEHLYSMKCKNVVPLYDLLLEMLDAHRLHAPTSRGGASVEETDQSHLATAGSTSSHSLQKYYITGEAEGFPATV
How it was run: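 VM7Luc4E2 cells (endogenous full-length ER-alpha, 4×ERE-luciferase), kept 5 days in phenol red-free, charcoal-stripped FBS medium; 4,000 cells/well. Compounds added with 0.1 nM (final) 17beta-estradiol, 22 hr at 37C; luminescence read with ONE-Glo after 30 min.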

[8] = qHTS assay to identify small molecule HDAC inhibitors (AID 1259364); further: top concentration of the series differs between compounds; nearly all actives have a fitted effect of over 45% in size
How it was run: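 Wild-type HCT-116 cells, plated overnight at 37 C, exposed to compounds 2 hr at 37 C; luminogenic HDAC-Glo substrate then added 30 min at room temperature. Luminescence reports relative endogenous class I/II HDAC activity.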

[9] = qHTS assay to identify small molecule agonists of the sonic hedgehog signaling (Shh) pathway - cell viability counter screen (AID 1259366); further: nearly all actives have a fitted effect of over 50% in size
How it was run: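 In quantitative high-throughput format, 3T3 Gli1-Luc cells were exposed to compounds for 24hr and multiplexed for viability using CellTiter-Fluor, incubated 1hr at 37C before the fluorescence read.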

[10] = qHTS assay to identify small molecule antagonists of the sonic hedgehog signaling (Shh) pathway - cell viability counter screen (AID 1259367); further: nearly all actives have a fitted effect of over 55% in size
How it was run: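 Cells: 3T3 Gli1-Luc, 2,000/well, 4 hr pre-incubation. Compounds in DMSO, then conditioned medium. Incubation 24 hr, 37C, 5% CO2. CellTiter-Fluor at 23 hr, 1 hr, fluorescence.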

[11] = qHTS assay to identify small molecule agonists of the sonic hedgehog signaling (Shh) pathway (AID 1259368; calls by dose curve;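 further: NIH/3T3-derived 3T3Gli1-Luc cells carrying a stable Gli1-driven firefly luciferase reporter; series mostly up to about 92 µM; nearly all actives have a fitted effect of over 15% in size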)
How it was run: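 NIH/3T3-derived 3T3Gli1-Luc cells with stably integrated Gli1-driven firefly luciferase, 2,000 cells/well, compounds added after 4 hr. Incubated 24 hr at 37C, 5% CO2; luminescence read after 30 min with luciferase reagent at room temperature.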

[12] = qHTS assay to identify small molecule antagonists of the sonic hedgehog signaling (Shh) pathway (AID 1259369; calls by dose curve; further: nearly all actives have a fitted effect of over 45% in size)
How it was run: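 NIH/3T3-derived Gli1-Luc reporter cells plated 4 h, dosed with compound, then stimulated with conditioned medium for 24 h at 37 C. Firefly luciferase luminescence read after 30 min with detection reagent at room temperature.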

[13] = target: Estrogen receptor beta (Homo sapiens) (UniProt Q92731); assay: qHTS assay to identify small molecule agonists of the estrogen receptor beta (ER-beta) signaling pathway (AID 1259377; active means well fitted activation curve with a large enough effect in the signal ratio in the repeat runs, not every such curve was filed as active; the % refers to the signal ratio)
Estrogen receptor beta (Homo sapiens), sequence (Q92731 whole entry, looked up): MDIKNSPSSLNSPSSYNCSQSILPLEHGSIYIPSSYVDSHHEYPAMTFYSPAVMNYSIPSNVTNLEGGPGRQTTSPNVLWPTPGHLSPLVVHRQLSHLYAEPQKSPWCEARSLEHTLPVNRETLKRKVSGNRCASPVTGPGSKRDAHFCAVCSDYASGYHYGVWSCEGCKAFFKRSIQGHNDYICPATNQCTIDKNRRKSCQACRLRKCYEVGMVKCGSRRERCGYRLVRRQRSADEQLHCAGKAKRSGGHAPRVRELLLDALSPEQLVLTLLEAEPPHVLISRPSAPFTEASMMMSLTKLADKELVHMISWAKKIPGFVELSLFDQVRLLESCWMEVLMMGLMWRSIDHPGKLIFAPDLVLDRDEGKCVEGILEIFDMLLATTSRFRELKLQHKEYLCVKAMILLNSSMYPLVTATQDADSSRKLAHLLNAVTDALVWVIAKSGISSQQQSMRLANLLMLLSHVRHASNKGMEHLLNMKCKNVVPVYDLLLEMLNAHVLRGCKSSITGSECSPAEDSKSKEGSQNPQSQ
How it was run: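 Reporter cells (HEK293T, ER-beta-UAS-bla) receive compounds or DMSO after a 6 hr pre-incubation. They then incubate 16 hr at 37C/5% CO2, and fluorescence from LiveBLAzer B/G substrate is measured after 2 hours at room temperature.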

[14] = qHTS assay to identify small molecule agonists of the androgen receptor (AR) signaling pathway in the presence of an antagonist - cell viability counter screen (AID 1259379);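 further: MDA-kb2 human breast cancer cells carrying an MMTV luciferase reporter; series mostly up to about 92 µM; nearly all actives have a fitted effect of over 25% in size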
How it was run: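 MDA-kb2 cells (MMTV-luciferase, AR/GR), 3,000/well, 5 h attachment, then 3.0 µM nilutamide (final) and compounds at 15 concentrations. Viability by CellTiter-Fluor fluorescence after 16 h at 37 °C, 0% CO2, in the reporter wells.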

[15] = qHTS assay to identify small molecule agonists of the estrogen receptor beta (ER-beta) signaling pathway - cell viability counter screen (AID 1259380); further: nearly all actives have a fitted effect of over 30% in size
How it was run: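 ER-beta-UAS-bla HEK293T cells in medium with 2% charcoal-stripped FBS, pre-incubated 6 hr, then treated 16 hr at 37C. Cytotoxicity read in the same wells by CellTiter-Glo luminescence after 30 min at room temperature.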

[16] = qHTS RealTime-Glo MT Cell Viability Assay in HepG2 cells - 0 hour (AID 1224889); further: nearly all actives have a fitted effect of over 50% in size
How it was run: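 Luminescence read-out: viable HepG2 cells reduce a prosubstrate to a NanoLuc substrate, giving a signal proportional to live cell number. Reads taken at 0, 8, 16, 24, 32 and 40 h of compound exposure at 37 C.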

[17] = qHTS assay to identify small molecule HDAC inhibitors - cell viability counter screen (AID 1259365)
How it was run: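 Measured quantity is CellTiter-Glo luminescence from wild-type HCT-116 cells after compound incubation of 2hr at 37C, 5% CO2; reagent developed 30min at room temperature.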

[18] = target: Estrogen receptor beta (Homo sapiens) (UniProt Q92731); assay: qHTS assay to identify small molecule antagonists of the estrogen receptor beta (ER-beta) signaling pathway (AID 1259378; active means well fitted inhibition curve with a large enough effect in the signal ratio in the repeat runs, not every such curve was filed as active; the % refers to the signal ratio)
How it was run: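 Antagonist mode: compounds added to beta-lactamase reporter HEK293T ER-beta-UAS cells stimulated with E2 (1nM final), 16 hr at 37C. LiveBLAzer B/G FRET substrate, 2 hours room temperature, fluorescence read-out.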

[19] = qHTS assay to identify small molecule phospholipidosis (PLD) inducers (AID 1259344; active means well fitted curve in the direction sought with a large enough effect; an effect the other way counts as inactive or inconclusive)
How it was run: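 Phospholipidosis is scored by imaging LipidTOX-stained pits in HepG2 cells exposed to compound for 24 h at 37 C; pit counts and integrated intensities per well and per cell serve as outputs.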

Measured: Potency

CCCSSCCC
not listed: [16] | [17] | [18] | [19]
inactive: all other assays above

CC(=O)OC(C)=O
not listed: [3] | [7] | [11] | [13] | [18] | [19]
inactive: all other assays above

OCC1(CO)COCOC1
not listed: [3] | [6] | [7] | [19]
inactive: all other assays above

Cc1ccc(C)c([N+](=O)[O-])c1
not listed: [3] | [7] | [8] | [19]
inactive: all other assays above

CCCCCc1cccc(=O)o1
not listed: [3] | [6] | [19]
inactive: all other assays above

CC(=O)CCc1ccc(OC(C)=O)cc1
not listed: [13] | [16] | [19]
inactive: all other assays above

CC1(C)O[C@H]2CC(=O)OC[C@]23[C@H]2CC[C@@]4(C)[C@H](c5ccoc5)OC(=O)[C@H]5O[C@]54[C@]2(C)C(=O)C[C@@H]13
not listed: [3] | [6] | [13] | [18]
inactive: all other assays above

CC1(C)Cc2cccc(N)c2O1
not listed: [6] | [8] | [9] | [13] | [16] | [17] | [18] | [19]
inactive: all other assays above

NCc1ccc(S(N)(=O)=O)cc1
not listed: [5] | [7] | [9] | [16]
inactive: all other assays above

C=C(C)C1CC=C(C)C(=O)C1 (centres undefined)
not listed: [3] | [7] | [8] | [19]
inactive: all other assays above

CC(C)Nc1ccccc1
not listed: [3] | [9] | [13] | [19]
inactive: all other assays above

Cn1nnc2c(C(N)=O)ncn2c1=O
not listed: [4] | [11] | [16]
inactive: all other assays above

NCC1(Cc2noc(=O)[nH]2)CCCCC1
not listed: [6] | [16] | [18] | [19]
inactive: all other assays above

C/C(=C1\CCOC(=O)S1)N(C=O)Cc1cnc(C)nc1N
not listed: [4] | [13] | [16] | [19]
inactive: all other assays above

CC/C(C)=N\O[Si](C)(O/N=C(\C)CC)O/N=C(\C)CC
not listed: [3] | [8] | [13] | [17] | [18] | [19]
inactive: all other assays above

CC1=C(C(=O)O)N2C(=O)[C@@H](NC(=O)[C@H](N)c3ccccc3)[C@H]2SC1
not listed: [3] | [11] | [13] | [15] | [17]
inactive: all other assays above
